Sfp PPTase inh – qHTS Assay for Inhibitors of Bacillus subtilis Sfp phosphopantetheinyl transferase (PPTase); 4'-phosphopantetheinyl transferase ffp (Bacillus subtilis), Q9F4F7; Biochemical Sfp PPTase activity, qHTS; Potency, µM, without a hit: largest response in the series, negative = inhibition, actives largely listed as inhibitors; 310,000 compounds, 3.5% hits; AID 1490, 2009;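 further: the enzyme is Sfp with the accession as filed and its product quenches rhodamine fluorescence; 0% = enzyme reaction without inhibitor and -100% = no enzyme wells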
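With Hepes-Na pH 7.6 buffer containing 10 mM MgCl2, Sfp (15 nM) modified BHQ-2-YbbR (12.5 uM) using rhodamine-CoA (5 uM). Two reads 30 minutes apart at 525/598 nm yielded each well's rate.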
BAZ2B block – qHTS Assay for Inhibitors of BAZ2B; Bromodomain adjacent to zinc finger domain protein 2B (Homo sapiens), Q9UIF8; Potency, µM (series often up to 114 µM), for the others: at the top dose activity change, negative = inhibition, actives largely listed as inhibitors; AlphaScreen BAZ2B-H3K14Ac peptide displacement; 360,000 compounds, 4.4% hits; further: on the % scale 0 is the no-effect control and ±100 the full control effect; nearly all actives have a fitted effect of over 60% in size
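Compounds, titrated to a top concentration of 110 uM, were incubated 30 min at room temperature with preformed BAZ2B/acetyl-K14 H3 peptide complex (50 nM each). Proximity signal was measured by AlphaScreen after 20 min with beads.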
HP1b chromo inh – HTS for Inhibitors of HP1-beta Chromodomain Interactions with Methylated Histone Tails; Potency, µM (series often up to 114 µM), for the others: at the highest dose activity change, negative = inhibition, usual class: inhibitors; Chromobox protein homolog 1 (Homo sapiens), P83916; 390,000 compounds, 0.56% hits; AlphaScreen HP1-beta / biotin-H3K9me3 peptide binding; AID 540317, 2011; further: nearly all actives have a fitted effect of over 70% in size
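Compound inhibition of the preformed complex between 50 nM HP1-beta and 50 nM biotinylated H3K9me3 peptide was read by AlphaScreen. Buffer was PBS pH 7.4 with 0.01% Tween-20. Incubations ran 30 min at room temperature, with 10 ug/mL donor/acceptor beads.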
JMJD2A Tudor inh – qHTS Assay for Inhibitors of JMJD2A-Tudor Domain. AlphaScreen JMJD2A-Tudor / H3K4me3 peptide binding. 390,000 compounds, 4.4% hits. Potency, µM (series often up to 114 µM), inactives show at the highest dose activity change, negative = inhibition, actives largely listed as inhibitors. Lysine-specific demethylase 4A (Homo sapiens), O75164. AID 504339, 2011; further: on the % scale 0 is the no-effect control and ±100 the full control effect; nearly all actives have a fitted effect of over 50% in size
G9a inh – qHTS Assay for Inhibitors of Histone Lysine Methyltransferase G9a; Histone-lysine N-methyltransferase EHMT2 (Homo sapiens), Q96KQ7; G9a H3K9 monomethylation, AlphaScreen, 2 h; Potency, µM (highest dose often 102 µM), without a hit: at the highest dose activity, negative = inhibition, hits mostly inhibitors; 350,000 compounds, 8.8% hits; AID 504332, 2011; further: on the % scale 0 is the no-effect control and ±100 the full control effect; nearly all actives have a fitted effect of over 75% in size
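Compounds were preincubated with 20 nM G9a for 15 min, after which biotinylated H3K9 peptide (500 nM) and SAM (20 uM) started a 2 h room-temperature reaction. Monomethylated product was quantified by antibody-based AlphaScreen chemiluminescence.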
L3MBTL1 block – qHTS Assay for the Inhibitors of L3MBTL1 | AlphaScreen L3MBTL1–H3K9me1 peptide binding | 230,000 compounds, 0.66% hits | Lethal(3)malignant brain tumor-like protein 1 (Homo sapiens), Q9Y468 | AID 485360, 2010 | Potency, µM (highest dose often 57.1 µM), for the others: at the highest dose activity, negative = inhibition, actives largely listed as inhibitors; further: on the % scale 0 is the no-effect control and ±100 the full control effect; nearly all actives have a fitted effect of over 60% in size
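L3MBTL1 (50 nM) pre-complexed 30 min with biotinylated H3(1-15)K9me1 peptide (75 nM), then compounds added for 30 min at room temperature; AlphaScreen streptavidin donor/nickel chelate acceptor beads (10 ug/mL final) read after 30 min dark incubation.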
Active calls of the source: *; ! = repeats disagree; [ ] = dose if it differs, or a comment. Only some compounds are listed: those with a hit (about 12% of all), similar ones and a draw of the others. The call rests on the fitted dose curve; in most records, active means well fitted curve in the direction sought with a large enough effect; inconclusive means small, poorly fitted or top-dose-only effect, or another doubt; inactive means no such curve, though single readings can be large; an effect the other way counts as inactive or inconclusive. Potency means the concentration at half of the fitted maximal effect.

Screening COc1ccc(C(=O)Nc2nc(-c3nnn(-c4ccc(C(C)C)cc4)c3C)ns2)cc1 returned BAZ2B block -1%, HP1b chromo inh -10%, JMJD2A Tudor inh -17% and G9a inh 7%[59 µM].
`O=C(c1ccc2nc(-c3ccco3)c(-c3ccco3)nc2c1)N1CCN(c2ccccc2)CC1` gave Sfp PPTase inh inconclusive, BAZ2B block inconclusive, HP1b chromo inh -16%, JMJD2A Tudor inh inconclusive, G9a inh inconclusive and L3MBTL1 block inconclusive.
For COc1ccc(S(=O)(=O)NC(C)C(=O)Nc2ccccc2F)cc1 (centres undefined) the results were Sfp PPTase inh -17%, BAZ2B block -2%, HP1b chromo inh 19%, JMJD2A Tudor inh -4%, G9a inh 40µM* and L3MBTL1 block 0%.
COC(=O)NC(CCc1ccccc1)C(C(C)=O)C(=O)OC (centres undefined) was read as Sfp PPTase inh 6%.
COc1cc2c(cc1OC)C1O[C@](CCCCN3C(=O)c4ccccc4C3=O)(C2)OC2=C1C(=O)c1ccccc1C2=O was read as Sfp PPTase inh -23% and BAZ2B block -2%[22.9 µM].
CCCCCC(=O)N/N=C/c1ccc([N+](=O)[O-])o1 was read as Sfp PPTase inh -2%, BAZ2B block -10%, HP1b chromo inh -2%, JMJD2A Tudor inh -22% and G9a inh 11%[59 µM].
For O=C(O)c1cc2n(n1)CCN(Cc1ccccc1Cl)C2=O the results were Sfp PPTase inh 13%, BAZ2B block inconclusive, HP1b chromo inh 30%, JMJD2A Tudor inh -4%[11.4 µM] and G9a inh 50µM*.
For CCCCOc1ccc(S(=O)(=O)Nc2cccc(-c3ccc(N4CCOCC4)nn3)c2)cc1 the results were BAZ2B block -10%, HP1b chromo inh 7%[57 µM], JMJD2A Tudor inh -19% and G9a inh -10%[59 µM].
Cc1nc(-c2ccc(F)cc2)sc1CCNC(=O)c1ccco1 was read as BAZ2B block 19%, HP1b chromo inh 55%, JMJD2A Tudor inh -17% and G9a inh 5%[59 µM].
Screening N#CCCn1c(=O)c(-c2ccc(F)cc2)nc2cnc(Oc3cccc(Cl)c3)nc21 returned Sfp PPTase inh -2% and G9a inh 1%[12.7 µM].
`COc1cc(NS(=O)(=O)c2ccc(NC(=S)NC(=O)/C=C/c3ccc(OC)c(OC)c3)cc2)ncn1` gave Sfp PPTase inh -9%, BAZ2B block 13µM*, HP1b chromo inh 22µM*, JMJD2A Tudor inh -24%[11.4 µM], G9a inh 40µM* and L3MBTL1 block 4%.
For O=C(CCN1C(=O)c2ccccc2C1=O)Nc1ccccc1C(F)(F)F the results were Sfp PPTase inh -27%, BAZ2B block 1%, HP1b chromo inh 38%, JMJD2A Tudor inh -10% and G9a inh 45µM*.
For NS(=O)(=O)c1ccc(NC(=O)CSC2CCCCC2)cc1 the results were Sfp PPTase inh 13%, BAZ2B block -1%, HP1b chromo inh -18%, JMJD2A Tudor inh 28µM*, G9a inh inconclusive and L3MBTL1 block -2%.
COc1ccccc1CNC(=O)C(=O)NCC(c1cccs1)S(=O)(=O)c1ccccc1 (centres undefined) was read as BAZ2B block -39%, HP1b chromo inh -15%, JMJD2A Tudor inh -31% and G9a inh -8%[59 µM].
`COc1cc([N+](=O)[O-])ccc1NC(=O)NNC(=O)c1sccc1C` gave Sfp PPTase inh 16%, BAZ2B block -19%, HP1b chromo inh 37%, JMJD2A Tudor inh -11% and G9a inh 71µM*.
`Fc1ccc(-n2c(Cc3cccs3)n[nH]c2=S)cc1Cl` gave Sfp PPTase inh 7%, BAZ2B block -27%, HP1b chromo inh 30%, JMJD2A Tudor inh -26%, G9a inh 1.8µM* and L3MBTL1 block -4%.
Screening O=C(CCN1CCCCC1c1cccnc1)NCc1ccccc1 (centres undefined) returned Sfp PPTase inh 11%, BAZ2B block 3%, HP1b chromo inh 53%, JMJD2A Tudor inh -2%, G9a inh inconclusive and L3MBTL1 block -1%.
Screening O=C(NC1CCCC1)C(c1ccncc1)N(CCCN1CCOCC1)C(=O)c1ccc(-c2ccccc2)[nH]1 (centres undefined) returned Sfp PPTase inh -1%, BAZ2B block -21%, HP1b chromo inh 5%, JMJD2A Tudor inh -26%, G9a inh inconclusive and L3MBTL1 block -1%.
`COc1cc2c(cc1NC(=O)c1ccccc1C)n(C)c(=O)n2C` gave BAZ2B block 50µM*, HP1b chromo inh 15%, JMJD2A Tudor inh -22% and G9a inh -10%[59 µM].
`COc1ccc(CCNC(=O)CCS(=O)(=O)c2cc(Br)cc3c2N(C(C)=O)CC3)cc1OC` gave BAZ2B block 1%, HP1b chromo inh 8%, JMJD2A Tudor inh -12% and G9a inh 13%[59 µM].
CCCOC(=O)c1c(N)sc2c1CCC2 was read as Sfp PPTase inh 50µM*, BAZ2B block inconclusive, HP1b chromo inh inconclusive, JMJD2A Tudor inh inconclusive, G9a inh 50µM* and L3MBTL1 block -8%.
CS(=O)(=O)/C=C/c1nc(Nc2cc(F)cc(F)c2)c2ncn(CC(F)F)c2n1 was read as JMJD2A Tudor inh -19%.
Screening CCOc1ccccc1OCCCNCc1ccco1 returned Sfp PPTase inh -1%, BAZ2B block -11%, HP1b chromo inh inconclusive, JMJD2A Tudor inh 28µM*, G9a inh inconclusive and L3MBTL1 block 2%.
`Cc1c(OCc2nn[nH]n2)ccc2c3c(c(=O)oc12)CCCC3` gave Sfp PPTase inh 10%, BAZ2B block -1%, HP1b chromo inh 14%, JMJD2A Tudor inh -25%, G9a inh 71µM* and L3MBTL1 block -2%.
`COc1c(Cl)cc(Cl)cc1CNCCSc1nnnn1C` gave BAZ2B block -5%, HP1b chromo inh 56%, JMJD2A Tudor inh -12% and G9a inh 16%[59 µM].
